Test results taken from the supplement of paper PMC11417369.
± gives the standard deviation of the averaged measurements. In all, about 25,000 sequences were measured (“ln(normalized median fluorescence intensity)”: median about 10, highest 2% from about 12 on). The sample as a whole holds a higher share of the highest values than the screen did.

Tested on: PfAP2-G AP2 domain (GST-tagged)
Test: gcPBM binding intensity (ln(normalized median fluorescence intensity)); higher = stronger DNA binding
In short: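 Plasmodium falciparum DNA-binding domains carrying a GST tag were expressed in E. coli and applied for 1 h, at about 25 μg on average, to an Agilent 4 × 180k array. The array held primer-extended double-stranded 36-bp intergenic genomic probes together with negative controls, and binding took place in 1× PBS with 1% milk, 0.2 mg/ml BSA, 0.5% salmon testes DNA and 0.03% Triton X-100. An Alexa488 anti-GST antibody detected bound protein, and the array was scanned at 488 nm. Binding intensity is taken as the highest Masliner-normalised natural-log median intensity across replicate spots of either probe orientation.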

| Sequence | gcPBM binding intensity (ln) |
| --- | --- |
| ATATGTATATTTTTTTGTACGTATTTATGTGTGTGT [XGTACX_site2093] | 11.4 ± 0.84 |
| ATATATATTATATGCACACTAATAAGACTATTTAAA [CACACA_site3554] | 10.1 ± 0.23 |
| TTTATATATTTTAGGTGTACATAAATTTTTATATAT [XGTACX_site5597] | 11.7 ± 1.1 |
| ATTAAGTTCAAATGTAGTACGTGTAAAAAAAAAAAA [XGTACX_site1578] | 11.4 ± 0.83 |
| ATAAAAAAATAAATAACACACAAAATTACACGAAAA [CACACA_site3620] | 10.01 ± 0.049 |
| GGCATAAATATATGCACACACAAAAAAAAAAAAAAA [CACACA_site59] | 10 ± 0.65 |
| TACAAATTAATATGTACACACAAATATATATATATA [CACACA_site1977] | 11.4 ± 0.87 |
| ATATATTAATAATTTTGTACGCATTTCCTTTTTATT [XGTACX_site1638] | 11.5 ± 1 |
| CGGATCTATAAGTGTACACAATCTAGCGAAAAGTTT [CACACA_site4932] | 11.6 ± 1 |
| AAAATAATATATGTATGTACATATACACATATAGAA [XGTACX_site2218] | 11.1 ± 0.59 |
| AAAAAAAAAGGTACTACACACTATTCTCAATAGAAA [CACACA_site6193] | 11.1 ± 0.86 |
| ATTCATTTTTTGGGGGGTACACCCTTTTAAACATTT [XGTACX_site4797] | 11.8 ± 1.3 |
| TCACACCTTTTTGGTTGTACTTAAATTTCTTTTTTT [XGTACX_site6438] | 11.2 ± 0.75 |
| TCATTTTAAGGAAAAAGTACAAAATAATATGTTCCT [XGTACX_site1903] | 11 ± 0.65 |
| TTTCATTTAGCTTTTACACACTATATATTATTGATT [CACACA_site16] | 9.82 ± 0.11 |
| TGCCTATGACATGAATGTACATTAAAATTAAATAAA [XGTACX_site7126] | 10.8 ± 0.52 |
| ATAATACAATTTATAACACACACACTATAATACATA [CACACA_site8338] | 10.025 ± 0.007 |
| TGTATGATTATGTTGTGTACGTAAAATATGAAAAAT [XGTACX_site1720] | 11.5 ± 0.89 |
| GTGTAATATATTTTTCGTACATATTATATATATATA [XGTACX_site1675] | 11 ± 0.69 |
| AATGTGAAAACGTGTACACATTTTATTTAATTTATC [CACACA_site5966] | 11.6 ± 0.98 |
| ATAAAATATAAAAAAAGTACAAAAAAAAAAAAAAAA [XGTACX_site6657] | 11.2 ± 1.1 |
| ATTTCATTTTATAAGTGTACAATAAAAAAAAAAAAA [XGTACX_site8677] | 11.3 ± 1 |

| Sequence | gcPBM binding intensity (ln) |
| --- | --- |
| AATTAGATGGATAAATGTACATAATGTGAATATATT [XGTACX_site86] | 11 ± 0.4 |
| TAAAATTTTGTTTGTTGTACTTATTTTCGTGTCAAC [XGTACX_site8277] | 11.6 ± 1 |
| TTAGTTTATTGGTACTGTACTTTTTTTTTCTCCATT [XGTACX_site8618] | 11.9 ± 0.91 |
| TCAAAGGAATTTTTATGTACATATAAACTTTATTCT [XGTACX_site3432] | 11.2 ± 0.76 |
| ATTTTAGATGAAAAAGCACACAACATATATATATAT [CACACA_site2295] | 10.2 ± 0.43 |
| TACATACACGGACACACACACATATATATATATATA [CACACA_site5883] | 11.3 ± 0.88 |
| TATTTTGTTCTTTCCACACACAAATACATATATTGT [CACACA_site4071] | 10.3 ± 0.24 |
| ACTATTATTAAAAATTGTACTTTCTATAAATTTTTT [XGTACX_site7825] | 11.1 ± 0.62 |
| ACATACATACACCCACGTACGTACCGAAACACCACC [XGTACX_site1212] | 11.7 ± 1.1 |
| ATCTTAGTTGAAATATAGAATTTATAATAAAAGTTA [GTGCAC_negctrl_site122] | 9.595 ± 0.064 |
| ATTATATATATCAGGTGTACGTAAAAAAAATGGACG [XGTACX_site1028] | 11.9 ± 0.81 |
| TATATATATTTTTGAAGTACTTATTACACTAGCATT [XGTACX_site8965] | 11.2 ± 0.61 |
| CTGAACCCGTTATGGTGTACATAAAATAAGACACAG [XGTACX_site3484] | 11.6 ± 0.96 |
| AATTATTAAATATGTACACACGTACATTTTATAAAT [CACACA_site5341] | 11.6 ± 1 |
| GGAAGATGAAAAATAAAGCATGTGCTGTACAAACGA [CACACA_negctrl_site1625] | 10.8 ± 0.37 |
| ATTAAATATATTTTGCGTACACAAAAAAATACGTTC [XGTACX_site3862] | 11.6 ± 0.97 |
| TTTGTAATAAACTACTTTTTTTTTTTTTTTTTTTTT [CACACA_negctrl_site571] | 10.9 ± 0.35 |
| AACGTGTATTTATATTGTACACATTCATACATCAAA [XGTACX_site3644] | 11.4 ± 0.95 |
| ATTAAAGTTATAAATTCACACATGTAAATGTATTTA [CACACA_site5279] | 9.85 ± 0.11 |
| GTTTTTGAGTAGTACACACACAATAAGGATGGATTC [CACACA_site3192] | 11.5 ± 0.97 |
| TACATATACATATACACACACACACCCAAATAAATA [CACACA_site1344] | 10.3 ± 0.35 |
| ATATTTTCTAATCAATGTACTTATTCTACACATTAA [XGTACX_site5774] | 11.3 ± 0.92 |

| Sequence | gcPBM binding intensity (ln) |
| --- | --- |
| ATTAAATACATTAACACACACACAAATAAATACATA [CACACA_site5583] | 10.2 ± 0.25 |
| TATATATATATGTGTACACAAAAAATATTATATTAT [CACACA_site5505] | 11.9 ± 0.93 |
| ATATACATAATCTTCTTGCACTTTTTTTTTTTTTTT [GTGCAC_site9410] | 10.3 ± 0.22 |
| TAAAGTTATGCAATAACACACATATACAATACATAT [CACACA_site6698] | 9.98 ± 0.057 |
| AAATTAAAATATAATACACACATAAAAAAAAAAAAA [CACACA_site4183] | 9.82 ± 0.38 |
| ATATATACATATATATGTACGTATATTTTTATTTCT [XGTACX_site6198] | 11.6 ± 1.1 |
| AGTATAAAATAAATGTGTACACAAGAAAATATGTTA [XGTACX_site8381] | 11.8 ± 0.93 |
| GTATGTATGTATATATGTACACATTATTATTTAATG [XGTACX_site5802] | 11.6 ± 1 |
| CCCCCCCACGGACACACACACATACATACCACATAT [CACACA_site5303] | 11.7 ± 0.75 |
| GTATAATTTAAAAAGTGTACATAAAGTTTTTATTAA [XGTACX_site1090] | 11.6 ± 0.81 |
| ATTTATGAAAAGTAAAGTACACACAGGAAAAAAAAA [XGTACX_site3564] | 11.4 ± 0.72 |
| AAAAAAATAAAACACATACATATATGTATATATATA [GTGCAC_negctrl_site390] | 9.77 ± 0.2 |
| ATATATTTTGATTGCACACAGAATTTAAATCATGAT [CACACA_site2343] | 10.1 ± 0.2 |
| AAAAAAAAAAAAAAAGGTACACAAATACGTCCTGCA [XGTACX_site3354] | 11.5 ± 0.74 |
| AATTATTTTAAATATTGTACTATTACAGAATGGTGT [XGTACX_site5693] | 11 ± 0.56 |
| TTCTTACATGAGTGTACACACTTTTTTTCAGAAAAT [CACACA_site4215] | 11.7 ± 1 |
| CAACAAAAATTATTTACACACAAAAGGCAAGGAAAT [CACACA_site1971] | 10.5 ± 0.28 |
| TACCTAAATAAATGGACACACACATATATATATATA [CACACA_site8407] | 10.8 ± 0.53 |
| AAGTTTTATTTAAATTGTACTAAAATTTTTATATTA [XGTACX_site7065] | 11 ± 0.69 |
| AAAATATTTAATAGAAGTACACATGTATATATACAT [XGTACX_site8942] | 11.6 ± 1.2 |
